For some assays here: Entries with a potency or affinity are not part of this list. Activity calls are given as the source filed them. Unless noted, how the calls were made is not given here.
Legend:
[1] = antimalarial activity against Dd2 strain (AID 2302;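 active means growth inhibition above 50% at the single 2 µM test dose, taken to imply half-maximal potency below 2 µM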;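 further: 0% = DMSO untreated growth and 100% = chloroquine plus artemisinin killed control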); conditions: P. falciparum Dd2 in RBCs, LDH growth readout, 72 h; at 2 µM; stronger effect = higher value
[2] = HepG2 cytotoxicity, primary screen, cytotoxicity control for P. falciparum antimalarial project, cell-based, ATP luminescence (AID 2303;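 active means inhibition above 50%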;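 further: 0% = DMSO wells and 100% = digitonin-killed cells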); conditions: HepG2 viability, 24-48 h, at 10 µM, stronger effect = higher value
[3] = target: L-lactate dehydrogenase (Plasmodium falciparum (isolate CDC / Honduras)) (UniProt Q27743); experiment: PfLDH activity inhibition – cell lysate, 3D7 strain, counter-screen for P. falciparum growth inhibition project (AID 2304);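 further: 0% = vehicle and 100% = reference inhibitor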; conditions: P. falciparum 3D7 crude extract, LDH APAD/NBT absorbance; at 2 µM; stronger effect = higher value
Sequence of L-lactate dehydrogenase (Plasmodium falciparum (isolate CDC / Honduras)) (Q27743 whole entry, looked up): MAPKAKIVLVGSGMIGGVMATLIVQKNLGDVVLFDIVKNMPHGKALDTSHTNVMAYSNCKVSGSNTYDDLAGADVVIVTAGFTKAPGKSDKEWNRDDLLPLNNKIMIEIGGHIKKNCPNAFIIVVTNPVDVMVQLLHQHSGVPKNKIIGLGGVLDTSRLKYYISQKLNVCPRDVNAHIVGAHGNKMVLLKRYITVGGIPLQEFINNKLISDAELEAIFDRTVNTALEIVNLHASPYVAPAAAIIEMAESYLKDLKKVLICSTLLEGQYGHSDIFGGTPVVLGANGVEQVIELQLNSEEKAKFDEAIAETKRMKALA

[4] = inhibition of 3D7 malaria parasite growth – strain 3D7 (AID 2306);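 further: 0% = DMSO wells and 100% = chloroquine plus artemisinin control wells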; conditions: P. falciparum 3D7 erythrocytic growth, LDH absorbance, 72 h; at 2 µM; stronger effect = higher value
[5] = target: Calcium-dependent protein kinase 1 (Plasmodium falciparum (isolate 3D7)) (UniProt P62344); experiment: PfCDPK1 kinase inhibitors, biochemical, TCAMS library (AID 1159585; cut-off not given, nearly all actives have IC50 up to about 0.98 µM;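 further: inhibitors leave more ATP so luminescence rises with inhibition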); conditions: recombinant PfCDPK1, Kinase-Glo ATP depletion luminescence
Sequence of Calcium-dependent protein kinase 1 (Plasmodium falciparum (isolate 3D7)) (P62344 whole entry, looked up): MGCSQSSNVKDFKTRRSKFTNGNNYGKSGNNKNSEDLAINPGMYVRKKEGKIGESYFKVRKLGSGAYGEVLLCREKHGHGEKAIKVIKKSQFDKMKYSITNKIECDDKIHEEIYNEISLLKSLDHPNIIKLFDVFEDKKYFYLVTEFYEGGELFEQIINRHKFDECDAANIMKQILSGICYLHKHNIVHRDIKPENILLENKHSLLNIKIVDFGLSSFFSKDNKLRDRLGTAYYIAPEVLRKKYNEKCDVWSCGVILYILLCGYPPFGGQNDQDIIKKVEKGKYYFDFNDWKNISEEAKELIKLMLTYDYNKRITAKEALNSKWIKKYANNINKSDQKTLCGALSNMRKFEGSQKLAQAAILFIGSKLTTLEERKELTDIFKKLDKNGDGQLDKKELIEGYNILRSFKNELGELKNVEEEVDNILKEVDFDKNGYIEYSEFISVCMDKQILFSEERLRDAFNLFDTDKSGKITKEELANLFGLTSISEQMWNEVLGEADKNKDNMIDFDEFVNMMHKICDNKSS

[6] = target: Plasmodium falciparum protein kinase 6 (PK6, PF3D7_1337100) (UniProt Q8IDW1); experiment: PfPK6 kinase inhibitors, biochemical, TCAMS library (AID 1159586); conditions: recombinant PfPK6, Kinase-Glo ATP depletion luminescence
Sequence of Plasmodium falciparum protein kinase 6 (PK6, PF3D7_1337100) (Q8IDW1 1-305): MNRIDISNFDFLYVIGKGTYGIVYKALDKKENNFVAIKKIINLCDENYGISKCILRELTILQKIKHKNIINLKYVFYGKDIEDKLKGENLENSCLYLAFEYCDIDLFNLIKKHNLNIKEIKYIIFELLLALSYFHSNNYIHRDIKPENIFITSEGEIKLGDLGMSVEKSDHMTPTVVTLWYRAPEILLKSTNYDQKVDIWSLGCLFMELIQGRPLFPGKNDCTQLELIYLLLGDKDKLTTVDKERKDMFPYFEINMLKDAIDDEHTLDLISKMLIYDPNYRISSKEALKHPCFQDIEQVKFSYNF

[7] = target: Protein kinase 7 (PK7), Plasmodium falciparum 3D7 (PF3D7_0213400) (UniProt Q7YTF7); experiment: inhibition of Plasmodium PK7 catalytic activity – biochemical, TCAMS antimalarial set, Kinase-Glo luminescence (AID 1159587); conditions: recombinant PfPK7, Kinase-Glo ATP depletion luminescence
Sequence of Protein kinase 7 (PK7), Plasmodium falciparum 3D7 (PF3D7_0213400) (Q7YTF7 1-343): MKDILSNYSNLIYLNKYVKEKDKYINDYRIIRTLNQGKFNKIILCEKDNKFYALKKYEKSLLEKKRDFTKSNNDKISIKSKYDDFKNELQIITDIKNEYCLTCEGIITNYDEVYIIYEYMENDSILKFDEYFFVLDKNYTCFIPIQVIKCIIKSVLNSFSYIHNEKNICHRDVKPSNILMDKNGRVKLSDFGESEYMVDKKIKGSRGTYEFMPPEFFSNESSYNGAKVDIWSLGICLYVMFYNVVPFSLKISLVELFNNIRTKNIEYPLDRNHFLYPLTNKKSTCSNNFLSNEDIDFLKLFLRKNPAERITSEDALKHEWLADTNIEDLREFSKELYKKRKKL

[8] = target: Calcium-dependent protein kinase 4 (Plasmodium falciparum (isolate 3D7)) (UniProt Q8IBS5); experiment: PfCDPK4 kinase inhibitors, biochemical, TCAMS library (AID 1159588; cut-off not given, nearly all actives have IC50 up to about 0.91 µM); conditions: recombinant PfCDPK4, Kinase-Glo ATP depletion luminescence
Sequence of Calcium-dependent protein kinase 4 (Plasmodium falciparum (isolate 3D7)) (Q8IBS5 whole entry, looked up): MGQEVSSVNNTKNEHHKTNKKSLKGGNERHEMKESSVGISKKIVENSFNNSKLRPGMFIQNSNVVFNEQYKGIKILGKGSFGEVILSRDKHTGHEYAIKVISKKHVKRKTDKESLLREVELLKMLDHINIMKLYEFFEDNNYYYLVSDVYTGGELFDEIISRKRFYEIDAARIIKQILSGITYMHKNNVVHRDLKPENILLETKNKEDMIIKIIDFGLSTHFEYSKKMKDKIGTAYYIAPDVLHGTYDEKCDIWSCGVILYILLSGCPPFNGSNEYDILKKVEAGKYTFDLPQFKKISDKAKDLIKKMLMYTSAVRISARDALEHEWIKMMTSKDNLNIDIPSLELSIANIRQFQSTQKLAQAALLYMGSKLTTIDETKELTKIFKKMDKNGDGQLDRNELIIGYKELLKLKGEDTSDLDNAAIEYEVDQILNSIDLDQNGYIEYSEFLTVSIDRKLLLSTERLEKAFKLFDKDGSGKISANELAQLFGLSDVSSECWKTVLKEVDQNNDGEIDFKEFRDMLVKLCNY

CC(O)C1CCCCN1C(=O)c1cccc(-c2cccc(-c3nc4ccccc4[nH]3)c2)c1 (configuration not stated)
active: growth inhibition [1] 76% | growth inhibition [4] 99%
inactive: inhibition [2] 20% | inhibition [3] -4% | outcome [5] | outcome [6] | outcome [7] | outcome [8]

Cc1cccc2[nH]c(-c3cccc(-c4cccc(NC(=O)c5ccoc5)c4)c3)nc12
inactive: inhibition [2] 19% | inhibition [3] -4% | outcome [5] | outcome [6] | outcome [7] | outcome [8]
active: growth inhibition [1] 71% | growth inhibition [4] 99%

CN1CCN(Cc2ccc(-c3ccc4c(Nc5ccc(F)cc5Cl)ccnc4c3)o2)CC1
inactive: inhibition [2] 8% | inhibition [3] -3% | outcome [5] | outcome [6] | outcome [7] | outcome [8]
active: growth inhibition [1] 100% | growth inhibition [4] 100%

O=C(Nc1ccc(Cl)c(Cl)c1)N1CCC(CNCc2cccc([N+](=O)[O-])c2)CC1
active: growth inhibition [4] 98%
inactive: growth inhibition [1] 6% | inhibition [2] 13% | inhibition [3] 2% | outcome [5] | outcome [6] | outcome [7] | outcome [8]

CC(C)(C)c1cc(C(=O)Nc2cccnc2)cc(C(=O)Nc2cccnc2)c1
inactive: growth inhibition [1] 35% | inhibition [2] -12% | inhibition [3] -3% | outcome [5] | outcome [6] | outcome [7] | outcome [8]
active: growth inhibition [4] 95%

Cc1ccc(NC(=O)Nc2ccc(Br)cc2)cc1OCCN(C)C
active: growth inhibition [4] 84%
inactive: growth inhibition [1] 15% | inhibition [2] 13% | inhibition [3] -1% | outcome [5] | outcome [6] | outcome [7] | outcome [8]

Cc1cnc(CN(Cc2ccc(-c3ccc(CNCCc4ccc(S(C)(=O)=O)cc4)cn3)cc2)C(=O)c2ccc([N+](=O)[O-])c(C)c2)cn1
inactive: growth inhibition [1] 15% | inhibition [2] -4% | inhibition [3] 4% | outcome [5] | outcome [6] | outcome [7] | outcome [8]
active: growth inhibition [4] 93%

COc1cccc2c1CCN(CCN1CCC(CNC(=O)c3ccc(-c4ccc(C#N)cc4)cc3)CC1)C2
inactive: inhibition [3] 6% | outcome [5] | outcome [6] | outcome [7] | outcome [8]
active: growth inhibition [1] 98% | inhibition [2] 57% | growth inhibition [4] 99%

COc1ccc(-c2nc(NC(=O)CS(=O)(=O)c3ccc(C)cc3)sc2C)cc1
inactive: inhibition [3] 2% | outcome [5] | outcome [6] | outcome [7] | outcome [8]
active: growth inhibition [1] 94% | inhibition [2] 56% | growth inhibition [4] 101%

Cc1noc(C)c1-c1ccc2c(Nc3ccccc3C(C)(C)C)c(C(=O)NC3CCCC3)cnc2c1
active: growth inhibition [1] 79% | growth inhibition [4] 93%
inactive: inhibition [2] 27% | inhibition [3] -3% | outcome [5] | outcome [6] | outcome [7] | outcome [8]

O=C(c1cc2c(s1)-c1cccc(Cl)c1SC2)N1CCN(c2ccncc2)CC1
inactive: growth inhibition [1] 36% | inhibition [2] 45% | inhibition [3] 1% | outcome [5] | outcome [6] | outcome [7] | outcome [8]
active: growth inhibition [4] 94%

NC(N)=Nc1nc(-c2cccc(NCCCCCCCCON3C(N)=NC(N)=NC34CCCCC4)c2)cs1
inactive: growth inhibition [1] 42% | inhibition [2] 3% | inhibition [3] -2% | outcome [5] | outcome [6] | outcome [7] | outcome [8]
active: growth inhibition [4] 97%

CCOC(=O)N1CCN(CCCCNc2c3ccc(Cl)cc3nc3ccc(OC)cc23)CC1
active: growth inhibition [1] 98% | growth inhibition [4] 104%
inactive: inhibition [2] 25% | inhibition [3] -5% | outcome [5] | outcome [6] | outcome [7] | outcome [8]

COc1cccc(CCc2cccc(CNC(C)=O)c2)c1
active: growth inhibition [4] 88%
inactive: growth inhibition [1] -2% | inhibition [2] 2% | inhibition [3] -2% | outcome [5] | outcome [6] | outcome [7] | outcome [8]

Cc1cc(NN=Cc2ccccc2)c2cc(C(F)(F)F)ccc2n1
active: growth inhibition [1] 97% | growth inhibition [4] 101%
inactive: inhibition [2] 30% | inhibition [3] -6% | outcome [5] | outcome [6] | outcome [7] | outcome [8]

O=S(=O)(Nc1ccc2nccc(N3CCNCC3)c2c1)c1ccc2oc3ccccc3c2c1
active: growth inhibition [4] 101%
inactive: growth inhibition [1] 2% | inhibition [2] 16% | inhibition [3] -5% | outcome [5] | outcome [6] | outcome [7] | outcome [8]

O=C(Nc1ccc(-c2cccc(-c3nc4ccc(C(F)(F)F)cc4[nH]3)c2)cc1)c1ccc(=O)[nH]n1
active: inhibition [2] 72% | growth inhibition [4] 87%
inactive: growth inhibition [1] 13% | inhibition [3] -4% | outcome [5] | outcome [6] | outcome [7] | outcome [8]

O=C(NC1CCCC1)c1cc2c(=O)n3ccccc3nc2nc1NCCc1ccccc1
active: growth inhibition [1] 61% | growth inhibition [4] 101%
inactive: inhibition [2] 19% | inhibition [3] 2% | outcome [5] | outcome [6] | outcome [7] | outcome [8]

O=C(Nc1ccc(F)c(Cl)c1)NC1CCN(c2ccnc3cc(Cl)ccc23)C1 (configuration not stated)
inactive: inhibition [2] 37% | inhibition [3] -3% | outcome [5] | outcome [6] | outcome [7] | outcome [8]
active: growth inhibition [1] 74% | growth inhibition [4] 101%
